Compounds with a hit are over-represented: about 2.4% of the library has one in this group of screens.
D2 antagonist: antagonizes the human D2 dopamine receptor; P14416; inhibition, % at 10 µM; 340,000 tested, 2% active; HEK293 TREx D2 cells, calcium flux, dopamine EC80; AID 485344; in the data active means inhibition above about 30%; inactive means below that, where a call was filed
Target sequence (P14416 whole entry, looked up): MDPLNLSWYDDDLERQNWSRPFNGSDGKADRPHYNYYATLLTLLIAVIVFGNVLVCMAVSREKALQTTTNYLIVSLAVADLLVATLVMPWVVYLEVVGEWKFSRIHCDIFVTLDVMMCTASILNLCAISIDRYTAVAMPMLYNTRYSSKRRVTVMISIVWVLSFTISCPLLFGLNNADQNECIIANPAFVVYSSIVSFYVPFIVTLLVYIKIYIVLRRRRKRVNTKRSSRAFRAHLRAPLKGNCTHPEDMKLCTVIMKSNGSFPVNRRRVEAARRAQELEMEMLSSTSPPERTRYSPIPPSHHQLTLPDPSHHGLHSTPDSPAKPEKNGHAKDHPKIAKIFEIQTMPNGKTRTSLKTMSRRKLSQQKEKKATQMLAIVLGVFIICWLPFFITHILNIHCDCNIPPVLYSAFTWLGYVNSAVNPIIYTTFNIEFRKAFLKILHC
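Overnight-induced (tetracycline, 30 C) HEK293 T-REx cells carrying force-coupled D2 receive a no-wash calcium dye, then compound, then EC80 dopamine at 180 s; signals are read kinetically throughout.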
D2 ag-1: activates the human D2 dopamine receptor. 340,000 tested, 0.53% active. HEK293 T-REx D2 cells, calcium flux agonist mode. P14416. AID 485358. activation, % at 2 µM;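 active means activation over 3 SD above normal in the single-dose calcium agonist read, cut at about 30% in these data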
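Calcium-flux readout, 1 cycle/sec over 180 s following compound pin transfer, in inducible HEK293 Trex D2 cells (force-coupled); dopamine controls included. Positive calcium responses during this window marked compounds as potential agonists.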
D2 ag-2: agonists of human D2 dopamine receptor (beta-arrestin). P14416. DiscoveRx PathHunter D2 beta-arrestin, luminescence, 90 min; 100% = 57 uM dopamine signal. activation, % (concentration not given with the values). 360,000 tested, 0.084% active. AID 624465; in the data active means activation above about 40%
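Agonist mode: compounds alone added to overnight-plated D2 PathHunter cells for 90 min at 37 C, with 57 uM final dopamine (EC100) defining full response. Beta-arrestin recruitment detected by chemiluminescent reagent, read after 1 h at ambient temperature.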
D2 PAM-1: positive allosteric modulators of human D2 dopamine receptor | P14416 | DiscoveRx D2 beta-arrestin cells, luminescence, 90 min; 100% = 57 uM dopamine signal | potentiation, % (no concentration beside the values) | 360,000 tested, 0.23% active | AID 624464; in the data active means potentiation above about 50%
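D2 cells co-treated with compound plus 50 nM dopamine (EC20) for 90 min at 37 deg C to detect potentiation. Beta-arrestin recruitment was read as enzyme-fragment luminescence after 1 h at ambient temperature. Full response was set by 57 uM dopamine.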
D2 PAM-2: positively modulates the human D2 dopamine receptor allosterically; HEK293 T-REx D2, calcium flux, EC20 dopamine potentiation; potentiation, % at 10 µM; 340,000 tested, 0.34% active; P14416; AID 485347;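 active means potentiation over 3 SD above the plate norm, cut at about 30% in these data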
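Primary screen. Calcium kinetics in induced HEK293 T-REx D2 cells: compound pre-addition 180 s, EC20 dopamine, 180 s more.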
A number is an active result; 0 = inactive; - = no result given.

SMILES | D2 antagonist | D2 ag-1 | D2 ag-2 | D2 PAM-1 | D2 PAM-2
OCCNc1nc(-c2ccccc2)nc2c1oc1ccccc12 | 0 | 0 | 0 | 0 | 0
Cc1ccc(S(=O)(=O)N2CCCCC2)cc1C(=O)NC1CCCCC1 | 0 | 0 | 0 | 0 | 42
O=C(NCCNC1CCCCC1)c1ccco1 | 0 | 0 | 0 | 0 | 0
O=C(Nc1ccnn1C1CCN(CCCC2CCCC2)CC1)c1ccccc1Cl | 0 | 0 | 0 | 0 | 0
Nc1ncnc2c1ncn2[C@@H]1O[C@H](C(=O)N2CCN(Cc3ccccn3)CC2)[C@@H](O)[C@H]1O | - | - | 0 | 0 | -
COc1ccc(-c2[nH]ncc2/C=N/NC(=O)c2ccc(Br)cc2)c(OC)c1 | 48.3 | 0 | 0 | 0 | 0
CCNC(=O)Nc1ccc(-n2nc(C)c(C(=O)OCC)c2C)nc1 | 45 | 0 | 0 | 0 | 0
CN(Cc1ccccc1)c1nc(-c2ccc(F)cc2)cc(C(F)(F)F)n1 | - | 0 | - | - | 0
COc1ccc(-c2nnc(NC(=O)C(C)C)s2)c(OC)c1 | 0 | 0 | 0 | 0 | 36.5
CCCCC(=O)NC(=S)Nc1ccccc1C(=O)Nc1ccccc1 | 0 | 0 | 0 | 0 | 0
Cc1cc(N2CCOCC2)nc2ccc(NC(=O)CCC(=O)N3CCN(c4ccccc4)CC3)cc12 | 0 | 0 | 0 | 0 | 30.8
CCc1cccc(OCC(=O)Nc2ccc(C)c(S(=O)(=O)N3CCCCCC3)c2)c1 | 31.4 | 0 | 0 | 0 | 0
CCS(=O)(=O)c1ccc2oc(Nc3ccc(OC)cc3)nc2c1 | 34 | 0 | 0 | 0 | 0
O=S(=O)(c1ccc(F)cc1)N1CCN(CC(O)COCc2cccs2)CC1 (configuration not stated) | 0 | 0 | 0 | 0 | 0
Cc1cc(C)n(C(=O)Cn2nc(C)c(Br)c2C)n1 | 0 | 0 | 0 | 0 | 0
Cc1cc(C)n(-c2ccc(C(=O)OCC(=O)N(CC(C)C)C3CCS(=O)(=O)C3)cc2)n1 (configuration not stated) | 51 | 0 | 0 | 0 | 0
COc1ccc(OC)c(-n2c(-c3cccc(O)c3)n[nH]c2=S)c1 | 0 | 0 | 0 | 0 | 36
Cc1ccc(NC(=O)C2C3C=CC4(O3)C2C(=O)N(CCCN2CCOCC2)C4C(=O)NC2CCCCC2)cc1Cl (configuration not stated) | 31.1 | 0 | 0 | 0 | 0
CCOC(=O)C1CCCN(C(=O)c2cccc(NC(=O)c3nsc4ccccc34)c2)C1 (configuration not stated) | - | 0 | - | - | 0
CN(Cc1ccccc1)C(=O)C1(C)CCN1C(=O)Cc1ccc(Cl)cc1Cl (configuration not stated) | - | - | 0 | 0 | -
Brc1ccc(-c2cn3c(n2)CCc2ccc4cccnc4c2-3)cc1 | 0 | 0 | 0 | 0 | 32
OC(CN1CCNCC1)Cn1ccc2ccccc21 (configuration not stated) | 0 | 0 | - | - | 0
CC1(C(=O)NS(=O)(=O)c2cccc(F)c2)CCN1C(=O)Cc1cccs1 (configuration not stated) | - | - | 0 | 0 | -
CCOC(=O)c1[nH]ncc1CN1CCCC(C(=O)c2ccc(OC)c(OC)c2)C1 (configuration not stated) | - | - | 0 | 0 | -
Cc1ccc(S(=O)(=O)Nc2ccc3c(c2)nc(CCN2CCCC2)n3C)cc1 | 39.5 | 0 | 0 | 0 | 0
SMILES | D2 antagonist | D2 ag-1 | D2 ag-2 | D2 PAM-1 | D2 PAM-2
COc1cc(C(=O)NCCC2=CCCCC2)ccc1OCc1c(C)noc1C | 32 | 0 | 0 | 0 | 0
Cc1ccc2[nH]c3c(N4CCN(Cc5ccc6c(c5)OCO6)CC4)ncnc3c2c1 | - | - | - | - | 0
O=S(=O)(c1ccccc1)N1CCN(c2ccccc2)CC1 | 0 | 0 | 0 | 0 | 0
COC(=O)C1=C(C)NC2=C(C1c1ccc(O)cc1)S(=O)(=O)c1ccccc12 (configuration not stated) | 0 | 0 | 0 | 0 | 0
S=C(Nc1ccc(Cl)cc1)NC1CCCCC1 | 0 | 0 | 0 | 0 | 0
CS(=O)(=O)N(Cc1ccccc1)c1ccc(C(=O)NCC2CCCO2)cc1 (configuration not stated) | 33 | 0 | 0 | 0 | 0
O=C(c1cccn2c(=O)c3cc(Cl)ccc3nc12)N1CCN(c2ccccc2F)CC1 | - | 0 | - | - | 0
Cn1c(=O)c2c(SCC(=O)N3CCCc4ccccc43)nc(C3CC3)nc2n(C)c1=O | 35.2 | 0 | 0 | 0 | 0
O=S(=O)(c1ccccc1)N1CCN(C(=S)NCCc2ccccc2)CC1 | 38 | 0 | 0 | 0 | 0

High-throughput results (PubChem BioAssay)
